# According to the supplement of paper PMC4466140:
# Target: AgAbp1
# Assay: SPOT peptide array binding signal intensity (averaged, normalized) (arbitrary units (background-subtracted, floor 0; scale differs between SH3 domains)); higher = stronger binding of the SH3 domain to the peptide
# Description: (§1)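 GST-tagged SH3 domains from S. cerevisiae (Sc), A. gossypii (Ag), C. albicans (Ca) and S. pombe (Sp) were incubated at 10 ug/ml overnight at 4 C on cellulose SPOT membranes carrying 292 synthetic 15-mer peptides mined from the S. cerevisiae proteome (cysteines replaced by serines). Binding was detected with anti-GST antibody, HRP secondary and chemiluminescence, quantified with Genespotter, and reported as normalized spot intensities averaged over biological replicates.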
row,Binder,SPOT peptide array binding signal intensity
1,RRSKSLPITPKSIFN,47
2,PKMLPIPSKPTLFDL,47

# Target: AgBbc1
# Assay: as above
# Description: as §1
row,Binder,SPOT peptide array binding signal intensity
1,RRSKSLPITPKSIFN,30.8
2,PKMLPIPSKPTLFDL,7.5

# Target: AgBem1-D1
# Assay: as above
# Description: as §1
row,Binder,SPOT peptide array binding signal intensity
1,RRSKSLPITPKSIFN,374
2,PKMLPIPSKPTLFDL,490

# Target: AgBzz1-D1
# Assay: as above
# Description: as §1
row,Binder,SPOT peptide array binding signal intensity
1,RRSKSLPITPKSIFN,59
2,PKMLPIPSKPTLFDL,24

# Target: AgBzz1-D2
# Assay: as above
# Description: as §1
row,Binder,SPOT peptide array binding signal intensity
1,RRSKSLPITPKSIFN,25
2,PKMLPIPSKPTLFDL,≤ 0

# Target: AgCyk3
# Assay: as above
# Description: as §1
row,Binder,SPOT peptide array binding signal intensity
1,RRSKSLPITPKSIFN,6.5
2,PKMLPIPSKPTLFDL,≤ 0

# Target: AgFus1
# Assay: as above
# Description: as §1
row,Binder,SPOT peptide array binding signal intensity
1,RRSKSLPITPKSIFN,79.5
2,PKMLPIPSKPTLFDL,212

# Target: AgHof1
# Assay: as above
# Description: as §1
row,Binder,SPOT peptide array binding signal intensity
1,RRSKSLPITPKSIFN,125
2,PKMLPIPSKPTLFDL,6

# Target: AgHse1
# Assay: as above
# Description: as §1
row,Binder,SPOT peptide array binding signal intensity
1,RRSKSLPITPKSIFN,306
2,PKMLPIPSKPTLFDL,106

# Target: AgLsb1
# Assay: as above
# Description: as §1
row,Binder,SPOT peptide array binding signal intensity
1,RRSKSLPITPKSIFN,1.5
2,PKMLPIPSKPTLFDL,2

# Target: AgLsb4
# Assay: as above
# Description: as §1
row,Binder,SPOT peptide array binding signal intensity
1,RRSKSLPITPKSIFN,78.5
2,PKMLPIPSKPTLFDL,18.5

# Target: AgMyo5
# Assay: as above
# Description: as §1
row,Binder,SPOT peptide array binding signal intensity
1,RRSKSLPITPKSIFN,0.5
2,PKMLPIPSKPTLFDL,3.25

# Target: AgNbp2
# Assay: as above
# Description: as §1
row,Binder,SPOT peptide array binding signal intensity
1,RRSKSLPITPKSIFN,27
2,PKMLPIPSKPTLFDL,91

# Target: AgRvs167
# Assay: as above
# Description: as §1
row,Binder,SPOT peptide array binding signal intensity
1,RRSKSLPITPKSIFN,0.667
2,PKMLPIPSKPTLFDL,3.33

# Target: AgSho1
# Assay: as above
# Description: as §1
row,Binder,SPOT peptide array binding signal intensity
1,RRSKSLPITPKSIFN,2230
2,PKMLPIPSKPTLFDL,776

# Target: AgSla1-D1-D2
# Assay: as above
# Description: as §1
row,Binder,SPOT peptide array binding signal intensity
1,RRSKSLPITPKSIFN,350
2,PKMLPIPSKPTLFDL,≤ 0

# Target: AgSla1-D3
# Assay: as above
# Description: as §1
row,Binder,SPOT peptide array binding signal intensity
1,RRSKSLPITPKSIFN,≤ 0
2,PKMLPIPSKPTLFDL,5.5

# Target: CaAbp1-D1
# Assay: as above
# Description: as §1
row,Binder,SPOT peptide array binding signal intensity
1,RRSKSLPITPKSIFN,144
2,PKMLPIPSKPTLFDL,434

# Target: CaAbp1-D2
# Assay: as above
# Description: as §1
row,Binder,SPOT peptide array binding signal intensity
1,RRSKSLPITPKSIFN,310
2,PKMLPIPSKPTLFDL,459

# Target: CaBbc1
# Assay: as above
# Description: as §1
row,Binder,SPOT peptide array binding signal intensity
1,RRSKSLPITPKSIFN,103
2,PKMLPIPSKPTLFDL,38.8

# Target: CaBem1-D1
# Assay: as above
# Description: as §1
row,Binder,SPOT peptide array binding signal intensity
1,RRSKSLPITPKSIFN,55
2,PKMLPIPSKPTLFDL,95

# Target: CaBzz1-D1
# Assay: as above
# Description: as §1
row,Binder,SPOT peptide array binding signal intensity
1,RRSKSLPITPKSIFN,146
2,PKMLPIPSKPTLFDL,362

# Target: CaBzz1-D2
# Assay: as above
# Description: as §1
row,Binder,SPOT peptide array binding signal intensity
1,RRSKSLPITPKSIFN,61
2,PKMLPIPSKPTLFDL,146

# Target: CaCyk3
# Assay: as above
# Description: as §1
row,Binder,SPOT peptide array binding signal intensity
1,RRSKSLPITPKSIFN,13.5
2,PKMLPIPSKPTLFDL,7

# Target: CaFus1
# Assay: as above
# Description: as §1
row,Binder,SPOT peptide array binding signal intensity
1,RRSKSLPITPKSIFN,368
2,PKMLPIPSKPTLFDL,852

# Target: CaHof1
# Assay: as above
# Description: as §1
row,Binder,SPOT peptide array binding signal intensity
1,RRSKSLPITPKSIFN,1
2,PKMLPIPSKPTLFDL,≤ 0

# Target: CaHse1
# Assay: as above
# Description: as §1
row,Binder,SPOT peptide array binding signal intensity
1,RRSKSLPITPKSIFN,1
2,PKMLPIPSKPTLFDL,79

# Target: CaLsb1
# Assay: as above
# Description: as §1
row,Binder,SPOT peptide array binding signal intensity
1,RRSKSLPITPKSIFN,1
2,PKMLPIPSKPTLFDL,2

# Target: CaLsb4
# Assay: as above
# Description: as §1
row,Binder,SPOT peptide array binding signal intensity
1,RRSKSLPITPKSIFN,57
2,PKMLPIPSKPTLFDL,209

# Target: CaMyo5
# Assay: as above
# Description: as §1
row,Binder,SPOT peptide array binding signal intensity
1,RRSKSLPITPKSIFN,3
2,PKMLPIPSKPTLFDL,89.5

# Target: CaNbp2
# Assay: as above
# Description: as §1
row,Binder,SPOT peptide array binding signal intensity
1,RRSKSLPITPKSIFN,128

# Target: CaRvs167
# Assay: as above
# Description: as §1
row,Binder,SPOT peptide array binding signal intensity
1,RRSKSLPITPKSIFN,2.33

# Target: CaRvs167-3
# Assay: as above
# Description: as §1
row,Binder,SPOT peptide array binding signal intensity
1,RRSKSLPITPKSIFN,8.25

# Target: CaSho1
# Assay: as above
# Description: as §1
row,Binder,SPOT peptide array binding signal intensity
1,RRSKSLPITPKSIFN,353

# Target: CaSla1-D1-D2
# Assay: as above
# Description: as §1
row,Binder,SPOT peptide array binding signal intensity
1,RRSKSLPITPKSIFN,1140

# Target: CaSla1-D3
# Assay: as above
# Description: as §1
row,Binder,SPOT peptide array binding signal intensity
1,RRSKSLPITPKSIFN,0.5

# Target: ScAbp1
# Assay: as above
# Description: as §1
row,Binder,SPOT peptide array binding signal intensity
1,RRSKSLPITPKSIFN,84

# Target: ScBbc1
# Assay: as above
# Description: as §1
row,Binder,SPOT peptide array binding signal intensity
1,RRSKSLPITPKSIFN,11

# Target: ScBem1-D1
# Assay: as above
# Description: as §1
row,Binder,SPOT peptide array binding signal intensity
1,RRSKSLPITPKSIFN,88

# Target: ScBzz1-D1
# Assay: as above
# Description: as §1
row,Binder,SPOT peptide array binding signal intensity
1,RRSKSLPITPKSIFN,31

# Target: ScBzz1-D2
# Assay: as above
# Description: as §1
row,Binder,SPOT peptide array binding signal intensity
1,RRSKSLPITPKSIFN,12.5

# Target: ScCyk3
# Assay: as above
# Description: as §1
row,Binder,SPOT peptide array binding signal intensity
1,RRSKSLPITPKSIFN,54

# Target: ScFus1
# Assay: as above
# Description: as §1
row,Binder,SPOT peptide array binding signal intensity
1,RRSKSLPITPKSIFN,47.5

# Target: ScHof1
# Assay: as above
# Description: as §1
row,Binder,SPOT peptide array binding signal intensity
1,RRSKSLPITPKSIFN,≤ 0

# Target: ScHse1
# Assay: as above
# Description: as §1
row,Binder,SPOT peptide array binding signal intensity
1,RRSKSLPITPKSIFN,420

# Target: ScLsb1
# Assay: as above
# Description: as §1
row,Binder,SPOT peptide array binding signal intensity
1,RRSKSLPITPKSIFN,2.5

# Target: ScLsb2
# Assay: as above
# Description: as §1
row,Binder,SPOT peptide array binding signal intensity
1,RRSKSLPITPKSIFN,1

# Target: ScLsb3
# Assay: as above
# Description: as §1
row,Binder,SPOT peptide array binding signal intensity
1,RRSKSLPITPKSIFN,≤ 0

# Target: ScLsb4
# Assay: as above
# Description: as §1
row,Binder,SPOT peptide array binding signal intensity
1,RRSKSLPITPKSIFN,8

# Target: ScMyo3
# Assay: as above
# Description: as §1
row,Binder,SPOT peptide array binding signal intensity
1,RRSKSLPITPKSIFN,8.5

# Target: ScMyo5
# Assay: as above
# Description: as §1
row,Binder,SPOT peptide array binding signal intensity
1,RRSKSLPITPKSIFN,2

# Target: ScNbp2
# Assay: as above
# Description: as §1
row,Binder,SPOT peptide array binding signal intensity
1,RRSKSLPITPKSIFN,47

# Target: ScPex13
# Assay: as above
# Description: as §1
row,Binder,SPOT peptide array binding signal intensity
1,RRSKSLPITPKSIFN,≤ 0

# Target: ScRvs167
# Assay: as above
# Description: as §1
row,Binder,SPOT peptide array binding signal intensity
1,RRSKSLPITPKSIFN,0.333

# Target: ScSho1
# Assay: as above
# Description: as §1
row,Binder,SPOT peptide array binding signal intensity
1,RRSKSLPITPKSIFN,4000

# Target: ScSla1-D1-D2
# Assay: as above
# Description: as §1
row,Binder,SPOT peptide array binding signal intensity
1,RRSKSLPITPKSIFN,2340

# Target: ScSla1-D3
# Assay: as above
# Description: as §1
row,Binder,SPOT peptide array binding signal intensity
1,RRSKSLPITPKSIFN,54

# Target: SpAbp1-D1
# Assay: as above
# Description: as §1
row,Binder,SPOT peptide array binding signal intensity
1,RRSKSLPITPKSIFN,205

# Target: SpBbc1
# Assay: as above
# Description: as §1
row,Binder,SPOT peptide array binding signal intensity
1,RRSKSLPITPKSIFN,1.5

# Target: SpBzz1-D1
# Assay: as above
# Description: as §1
row,Binder,SPOT peptide array binding signal intensity
1,RRSKSLPITPKSIFN,204

# Target: SpBzz1-D2
# Assay: as above
# Description: as §1
row,Binder,SPOT peptide array binding signal intensity
1,RRSKSLPITPKSIFN,≤ 0

# Target: SpCyk3
# Assay: as above
# Description: as §1
row,Binder,SPOT peptide array binding signal intensity
1,RRSKSLPITPKSIFN,3

# Target: SpHof1
# Assay: as above
# Description: as §1
row,Binder,SPOT peptide array binding signal intensity
1,RRSKSLPITPKSIFN,2190

# Target: SpHof1-2
# Assay: as above
# Description: as §1
row,Binder,SPOT peptide array binding signal intensity
1,RRSKSLPITPKSIFN,1340

# Target: SpHof1-3
# Assay: as above
# Description: as §1
row,Binder,SPOT peptide array binding signal intensity
1,RRSKSLPITPKSIFN,1120

# Target: SpHse1
# Assay: as above
# Description: as §1
row,Binder,SPOT peptide array binding signal intensity
1,RRSKSLPITPKSIFN,216

# Target: SpLsb1
# Assay: as above
# Description: as §1
row,Binder,SPOT peptide array binding signal intensity
1,RRSKSLPITPKSIFN,≤ 0

# Target: SpLsb4
# Assay: as above
# Description: as §1
row,Binder,SPOT peptide array binding signal intensity
1,RRSKSLPITPKSIFN,64.5

# Target: SpMyo1
# Assay: as above
# Description: as §1
row,Binder,SPOT peptide array binding signal intensity
1,RRSKSLPITPKSIFN,24.8

# Target: SpNbp2
# Assay: as above
# Description: as §1
row,Binder,SPOT peptide array binding signal intensity
1,RRSKSLPITPKSIFN,39.5

# Target: SpPex13
# Assay: as above
# Description: as §1
row,Binder,SPOT peptide array binding signal intensity
1,RRSKSLPITPKSIFN,5

# Target: SpRvs167
# Assay: as above
# Description: as §1
row,Binder,SPOT peptide array binding signal intensity
1,RRSKSLPITPKSIFN,4.33

# Target: SpSla1-D1-D2
# Assay: as above
# Description: as §1
row,Binder,SPOT peptide array binding signal intensity
1,RRSKSLPITPKSIFN,1130

# Target: SpSla1-D3
# Assay: as above
# Description: as §1
row,Binder,SPOT peptide array binding signal intensity
1,RRSKSLPITPKSIFN,≤ 0
